Hits are enriched below; roughly 21% of the tested compounds scored in any of these assays.
Pf growth 48h = inhibits P. falciparum growth in the first generation, 48 h. Potency, µM (series often up to 28.7 µM), inactives show at the top dose activity change, negative = inhibition, usual class: inhibitors. 310,000 tested, 5.9% active. P. falciparum luciferase growth in erythrocytes, 48 h; further: potency means the concentration at half of the fitted maximal effect; on the % scale 0 is the no-effect control and ±100 the full control effect
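Luciferase-expressing P. falciparum in infected erythrocytes (2% hematocrit, 0.1% parasitemia final) in RPMI 1640/0.5% Albumax were exposed to compound for 48 hours at 37 C, 5% CO2; growth read as luminescence.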
Shiga toxin inh = Shiga toxin inhibition; Vero cells, Shiga toxin protein synthesis inhibition reporter; inhibition, % at 38.7 µM; 290,000 tested, 9.2% active; in the data active means inhibition mostly above about 28%, no sharp cut-off; inactive means mostly below about 43%; further: 0% is about no effect
Pf growth 96h = P. falciparum growth inhibition at 96 hour, primary screen for plastid delayed-death inhibitors; P. falciparum luciferase reporter growth, 96 h; 320,000 tested, 6.9% active; Potency, µM (series often up to 28.7 µM), for the others: at the top dose activity change, negative = inhibition, actives largely listed as inhibitors; further: potency means the concentration at half of the fitted maximal effect; on the % scale 0 is the no-effect control and ±100 the full control effect
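Delayed-death screen, second-generation endpoint: infected erythrocytes, 2% hematocrit, 0.05% parasitemia final; 96 hours at 37 C, 5% CO2; luciferase detection reagent; luminescence decrease equals reduced growth.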
Cycloheximide cs = counter-screen for Shiga toxin inhibitors: cycloheximide protein synthesis inhibition; cell reporter, cycloheximide protein synthesis inhibition counterscreen; max response, %; 300,000 tested, 12% active; in the data active means max response mostly above about 13%, no sharp cut-off; inactive means mostly below about 14%; further: read at 38.3 µM for the half of the compounds with a filed dose; 0% is about no effect
Active calls of the source: *; ? = inconclusive; · = no result shown; [ ] = remark or other dose. Unless noted, the call rests on the fitted dose curve; in most records, active means well fitted inhibition curve with a large enough effect; inconclusive means small, poorly fitted or top-dose-only effect, or another doubt; inactive means no such curve, though single readings can be large or run the other way.

SMILES	Pf growth 48h	Shiga toxin inh	Pf growth 96h	Cycloheximide cs
CC(C)NC(=S)N/N=C/c1cccs1	·	-8	3.3µM*	8
COc1ccc(S(=O)(=O)N2CCCCCC2)cc1C(=O)Nc1ccccn1	-15%	7	?	9
Cc1ccc(-n2c(O)c(C=Nc3ccccc3N)c(=O)[nH]c2=O)cc1C	124%	67*	47%[5.75 µM]	46*
COc1cc2c(cc1CC=C(C)C)C(=O)C[C@@H](c1ccc(O)cc1)O2	·	-2	·	-8
O=c1oc2c(CN3CCCCC3)c(O)ccc2cc1-c1nc2ccccc2[nH]1	?	13	10µM*	12*
S=C(NCc1ccccc1)N1CCn2cccc2C1c1cccnc1 (configuration not stated)	4.7µM*	-19	4.7µM*	-3
S=C1NC(c2ccccc2)=NCN1c1ccc(Cl)cc1	·	81	?	27*
COc1ccc(C(=O)NC(=S)N2CCNC(=O)C2)cc1Br	1%	-2	-18%	-7
CC(C)c1onc(C(=O)Nc2cccc(O)c2)c1[N+](=O)[O-]	-29%	145*	92%	31*
Cc1nnsc1C(=O)N1CCCC(Nc2ccc(F)c(F)c2)C1 (configuration not stated)	-6%	2	19%	8
Cc1ccccc1N1CCN(C2CCCN(C(=O)c3ccnn3C)C2)CC1 (configuration not stated)	?	23	99%	7
O=C(O)C1NCCN(C(=O)c2ccc3c(ccc4ccccc43)c2)C1C(=O)O (configuration not stated)	·	-3	·	-6
O=C(N/N=C/c1ccc2c(c1)OCO2)c1cccs1	202%	68*	123%	56*
Cc1ccc(C)c(NC(=O)CSc2nc3ccc(N4C(=O)c5ccccc5C4=O)cc3s2)c1	41%	-6	4.1µM*	-3
Clc1ccc(CSc2ccc(-c3cccnc3)nn2)cc1	18%	33	?	27*
O=C(CCc1ccccc1)Nc1ccc(NC(=O)c2ccco2)nc1	·	28	·	22*
CCn1c(SCC(=O)Nc2cccc(C)c2)nc2c(c1=O)SC(C)C2 (configuration not stated)	?	15	13µM*	2
CCN1C(=NCc2ccc(OC)cc2)N[C@@H](c2ccccc2)C(C(=O)OC)=C1C	-28%	-5	?	-4
O=C1CSC(c2ccccc2)N1Cc1ccccc1 (configuration not stated)	-8%	-12	?	-3
Cc1ccc(NC(=O)c2cc3c(CO)cnc(C)c3oc2=Nc2cccc(C(N)=O)c2)cc1	2%	-12	19%	-3
CC(=O)c1cc(CN2CCN(C3CCCCC3)C(CCO)C2)cs1 (configuration not stated)	-1%	-17	-6%	0
Nc1cc(-c2ccc(Cl)cc2)nn1-c1ccccc1	231%	72*	204%	43*
Cc1ccc2nc3c(c(Nc4ccc5c(c4)OCCO5)c2c1)CCC3	4.1µM*	2	?	10
CC1=C(C)/C(=N\OS(=O)(=O)c2ccc(C)cc2)C=CC1=O	?	-6	-1%	-9
COc1ccc(C(CNc2ccc(S(=O)(=O)N3CCN(C)CC3)cc2[N+](=O)[O-])N(C)C)cc1 (configuration not stated)	1%	·	11%	·
SMILES	Pf growth 48h	Shiga toxin inh	Pf growth 96h	Cycloheximide cs
CCN1CCN(c2ccccc2NC(=O)c2ccc(-n3cccn3)cc2)CC1	?	·	-24%	·
C=C1CC2C3CC[C@@]4(OCOC45COCO5)[C@@]3(C)C(O)CC2[C@@]2(C)CCC(=O)C=C12 (some centres not stated)	10µM*	-4	13µM*	-4
CCn1c(SCc2nc3ccccc3[nH]2)nnc1-c1ccc(OC)cc1	-6%	-13	-6%	-4
Cc1cccc2c1-c1sc(C(=O)NCCCN3CCC(C)CC3)cc1CO2	?	-13	?	3
Clc1ccccc1-c1nnc2sc(CCc3ccccc3)nn12	13µM*	29	·	7
CC(OC(=O)c1cnc2ccccc2n1)c1ccccc1Cl (configuration not stated)	52%	69*	85%	36*
C/C(=N/N1CCN(Cc2ccccc2)CC1)c1ccc(Br)cc1	-6%	20	37%	-3
Cc1nc(CS(=O)(=O)c2ccccn2)sc1C(=O)NNC(=O)c1ccc(Cl)cc1	-3%	13	23%	-2
Cc1ccccc1N/N=C/c1c(C)nc2ccccn12	9.3µM*	-5	?	-3
Cc1cc(NC(=O)CSc2nc3ccccc3c(=O)n2-c2ccccc2)no1	29%	-17	·	-4
CCCc1ncc(C(=O)c2ccc(OC)cc2)n1C	44%	42*	-4%	17
Cc1ccc(C(=O)OCC(=O)N2CCCCCC2)c(O)c1	375%	·	250%	·
Cc1c(C(=O)N2CCN(c3ccc(F)cc3)CC2)sc2nc(-c3ccccc3)cn12	21%	2	21%	-2
N=c1n(Cc2ccccc2)c2ccccc2n1CC(O)c1ccccc1 (configuration not stated)	2.1µM*	-8	2.3µM*	-5

Assay outcomes as filed in PubChem.
